Results filed as inconclusive are left out. A call without a number means that no potency is given here. Active and inactive are the calls of the source. The call rests on the fitted dose curve; in most records, active means well fitted cell-killing curve with a large enough effect in the repeat runs; inconclusive means weak or mixed curves, or effect the other way; inactive means no such curve, though single readings can be large or run the other way.

The assay in a line: qHTS assay to identify small molecule agonists of the vitamin D receptor (VDR) signaling pathway - cell viability counter screen (AID 743224). Further: nearly all actives have a fitted effect of over 50% in size. To be noted: VDR-bla HEK293T viability, CellTiter-Glo luminescence, 16 h; series mostly up to 62.6 µM. An excerpt:
U.S. Tox21 Program National Center for Advancing Translational Sciences [NCATS] NIH Chemical Genomics Center [NCGC] U.S. Environmental Protection Agency [EPA] National Institutes of Environmental Health Sciences [NIEHS] National Toxicology Program [NTP] U.S. Food and Drug Administration [FDA] Tox21 Assay Overview: The vitamin D receptor (VDR), a member of nuclear hormone receptor superfamily, plays a critical role in calcium homeostasis and bone metabolism. It is also involved in cell differentiation and growth, and thrombogenicity. […] The cytotoxicity of the Tox21 compound library against the VDR-bla cell line was tested in parallel by measuring the cell viability using CellTiter-Glo assay (Promega, Madison, WI) in the same wells.
Tox21 Assay Protocol Summary: VDR-bla cells were dispensed at 2,000 cells/6 uL/well into black wall/clear-bottom 1536-well plates using a Multidrop Combi (Thermo Fisher Scientific, Waltham, MA) dispenser. After the assay plates were incubated at a 37C and 5% CO2 for 4 h, 23 nL of compounds dissolved in DMSO, positive controls or DMSO only was transferred to the assay plate by a Pintool station (Kalypsys, San Diego, CA). The plates were incubated at 37C and 5% CO2 for 16 h. After 1 uL of LiveBLAzerTM B/G FRET substrate was added using a Bioraptr Flying Reagent Dispenser (FRD) workstation (Beckman Coulter, Indianapolis, IN, USA), the plates were incubated at room temperature for 2 h, and fluorescence intensity was measured by an Envision plate reader (PerkinElmer, Shelton, CT). For cell viability readout that measures cytotoxicity, 3 ul/well of CellTiter-Glo reagent was added into the assay plates using a FRD. After 30 min incubation at room temperature, the luminescence intensity in the plates was measured using a ViewLux (PerkinElmer) plate reader.
(In general: Quantitative high-throughput screening tests each substance at several concentrations.)
Consider `CCNP(=S)(OC)O/C(C)=C/C(=O)OC(C)C` (stereo not given), for which the Potency result was “inactive”. Still for that read-out and setting: the result for `CCOC(=O)CC(SP(=S)(OC)OC)C(=O)OCC` (stereo not given) reads “inactive”. On the same count and under the same terms, the result for `CCc1ccc(C2CCNCC2)cc1` reads “inactive”; that for `[P]#[In]`, “inactive”. Same read-out and setting: the same measure for `COC(=O)c1ccc(CBr)cc1`: “inactive”; for `CNC(=O)Oc1ccccc1C(C)C`: “inactive”; for `CCCOC(=O)c1cncn1C(C)c1ccccc1` (stereo not given): “inactive”. Turning to `OCC(Cl)CCl` (stereo not given), the Potency entry is “inactive”. Take `CN1C(=O)COc2c(C(=O)NC3CN4CCC3CC4)cc(Cl)cc21` (stereo not given): the Potency entry was “inactive”. For the molecule `CCC1(CC)C(=O)C=CNC1=O`, the Potency result was “inactive”.

Regarding `O=c1[nH]oc2c1CCNC2`, the Potency entry was “inactive”. Same read-out and setting: the same measure for `CCOC(=O)COc1ccc(Cl)cc1Cl`: “inactive”. Still for that read-out and setting: the result for `C1CN2CCC1CC2` reads “inactive”; that for `CON(C)C(=O)Nc1ccc(Br)cc1`, “inactive”; that for `COc1cc(CC(C)N)cc(OC)c1OC` (stereo not given), “inactive”.

`CCC1(c2ccccc2)CCC(=O)NC1=O` (stereo not given): the Potency result is “inactive”. Same read-out and setting: the same measure for `O=[N+]([O-])CCO`: “inactive”. In the case of `O=C(O)CBr`, the Potency entry was “inactive”. On the same count and under the same terms, the result for `NNC(N)=O` reads “inactive”; that for `Oc1ccc(Cc2ccc(O)cc2)cc1`, “inactive”; that for `CC(C)c1ccc(O)cc1`, “inactive”. Regarding `CCC1(c2cccc(O)c2)CCCCN(C)C1` (stereo not given), the Potency entry is “inactive”. Same read-out and setting: the result for `CCOC(=O)Nc1cccc(OC(=O)Nc2ccccc2)c1` reads “inactive”; that for `C[C@H](CN1CCOCC1)C(C(=O)N1CCCC1)(c1ccccc1)c1ccccc1`, “inactive”; that for `O=C(CCl)NCO`, “inactive”.

Turning to `CC(=O)OCC1=C(C(=O)O)N2C(=O)[C@@H](N)[C@H]2SC1`, the Potency result was “inactive”. Same read-out and setting: the same measure for `CC[C@@H](CO)NC(=O)[C@@H]1C=C2c3cccc4c3c(cn4C)C[C@H]2N(C)C1`: “inactive”. `Brc1c(Br)c(Br)c(Br)c(Br)c1Br`: the activity change, negative = cytotoxicity is 9.04% [at 5.95 µM] (inactive).

Take `CN(C)C(=O)Oc1cc(OC(=O)N(C)C)cc(C(O)CNC(C)(C)C)c1` (stereo not given): the Potency entry is “inactive”.

`CC(Cc1ccccc1)NCCn1cnc2c1c(=O)n(C)c(=O)n2C` (stereo not given): the Potency result is “inactive”. For `C=C1C[C@@H]2[C@H](CC[C@]3(C)C(=O)CC[C@@H]23)[C@@]2(C)C=CC(=O)C=C12`, the Potency result was “inactive”. `CC1N=C(N)OC1c1ccccc1` (stereo not given): the Potency result was “inactive”. Consider `CC(C)(N)Cc1ccc(Cl)cc1`, for which the Potency result is “inactive”. Same read-out and setting: the same measure for `CCOC(=O)C(SP(=S)(OC)OC)c1ccccc1` (stereo not given): “inactive”. With `CCOC1Oc2ccc(OS(C)(=O)=O)cc2C1(C)C` (stereo not given), the Potency entry is “inactive”. Still for that read-out and setting: the same measure for `Oc1ccc2c3c1O[C@H]1[C@@H](O)C=C[C@H]4[C@@H](C2)NCC[C@@]341`: “inactive”; for `C[C@H](N)C(=O)c1ccccc1`: “inactive”; for `CCN[C@H](C)Cc1cccc(C(F)(F)F)c1`: “inactive”. On the same count and under the same terms, the same measure for `CCC(C)C(C)(COC(N)=O)COC(N)=O` (stereo not given): “inactive”. Same read-out and setting: the same measure for `O=C(O)c1c(Cl)ccc2cc(Cl)cnc12`: “inactive”.

The record behind these values is PubChem BioAssay (Tox21).
